According to PubChem BioAssay (NCATS):
“And” between values parts separate entries of the source, which are not always exact repeats. Equal values may be shown once. Inconclusive results are not listed. Entries that show only a call come without a potency. Unmarked numbers belong to inactive results. The source made the active and inactive calls. The call rests on the fitted dose curve; in most records, active means well fitted inhibition curve with a large enough effect; inconclusive means small, poorly fitted or top-dose-only effect; inactive means flat fitted curve, though single readings scatter.

Experiment: P-glycoprotein substrates identified in KB-8-5-11 adenocarcinoma cell line, qHTS therapeutic library screen (AID 1346987); further: nearly all actives have a fitted effect of over 65% in size
Details: KB-8-5-11 (P-gp overexpressing) viability, CellTiter-Glo, 72 h; series mostly up to 44.5 µM
Outline: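 Human cervical adenocarcinoma KB-8-5-11 cells, selected in colchicine to over-express P-gp and assayed without it, were exposed for 72 h to titrated compounds. An ATP-based luminescent viability signal gave AC50.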
Potency means the concentration at half of the fitted maximal effect.

Compound	Potency	outcome	activity change, negative = cytotoxicity
C=C1[C@@H]2[C@H]3OC(=O)C(=C)[C@@H]3CC[C@@](C)(O)[C@@H]2C[C@@H]1O[C@@H]1O[C@H](CO)[C@@H](O)[C@H](O)[C@H]1O	inactive	–	–
CCCC1=CC2=C(CO1)C(=O)C(C)(OC(=O)c1c(C)cc(OC)cc1O)C(O)C2 (stereo not given)	inactive	–	–
O=CCCCC=O	inactive	–	–
O=C(c1ccc(NS(=O)(=O)c2cccc3cccnc23)cc1)N1CCN(CC2CC2)CC1	inactive	–	–
CC1CCCC2OC2C(=O)c2c(O)cc(O)cc2CC(=O)O1 (stereo not given)	inactive	–	–
CC1CCC2C(C)(C)C(O)CCC2(C)C12Cc1c(O)cc3c(c1O2)CN(C(CCC(N)=O)C(=O)O)C3=O (stereo not given)	inactive	–	–
OCc1ccccc1O[C@@H]1O[C@H](CO)[C@@H](O)[C@H](O)[C@H]1O	inactive	–	–
COC1C=C([C@@H]2CC=C3[C@@]4(C)C(CC[C@]32C)[C@@]2(C)C=CC(=O)C(C)(C)C2C[C@H]4OC(C)=O)C(=O)O1 (stereo not given in full)	inactive	–	–
O=C1NCc2nc3ccccc3c(=O)n2C1Cc1c[nH]c2ccccc12 (stereo not given)	inactive	–	–
CC1=CCC(C(C)(C)O)CC1 (stereo not given)	inactive	–	–
O=C(c1ccc(F)cc1)C1CCN(CCn2c(=O)nc3n(c2=O)CCCC3)CC1	inactive	–	–
CCOC(=O)[C@H](CCc1ccccc1)CC1(C(=O)N[C@H]2CCc3ccccc3N(CC(=O)O)C2=O)CCCC1	inactive	–	–
CC1OC(OC2C(O)C(C(=O)O)OC(OC3CCC4(C)C(CCC5(C)C4C=CC4=C6CC(C)(C)CC(O)C6(C)CCC45C)C3(C)C)C2OC2OCC(O)C(O)C2O)C(O)C(O)C1O (stereo not given)	–	inactive [at 9.29 µM]	–
O=S(=O)(O)O	inactive	–	–
COc1cc(/C=C/c2cc(O)cc(O[C@@H]3O[C@H](CO)[C@@H](O)[C@H](O)[C@H]3O)c2)ccc1O	inactive	–	–
CC1NC(=O)C(Cc2c[nH]c3ccccc23)NC1=O (stereo not given)	inactive	–	–
CC1(C)C(C=C(Cl)Cl)C1C(=O)OCc1cccc(Oc2ccccc2)c1 (stereo not given)	inactive	–	–
CCS(=O)(=O)N1CCC([C@@H](C)n2c(C)c(C(=O)NCc3c(OC)cc(C)[nH]c3=O)c3ccccc32)CC1	inactive	–	–
C#C[C@]1(O)CC[C@H]2[C@@H]3CCC4=C/C(=N/O)CC[C@@H]4[C@H]3CC[C@@]21CC	5.8 µM (active)	–	–
C[C@]12C=CC(=O)N[C@@H]1CC[C@@H]1[C@@H]2CC[C@]2(C)[C@@H](C(=O)Nc3cc(C(F)(F)F)ccc3C(F)(F)F)CC[C@@H]12	inactive	–	–

Compound	Potency	outcome	activity change, negative = cytotoxicity
C[C@]12CCC[C@](C)(C(=O)O)C1CCC13C=C(CO)C(CCC12)C3 (stereo not given in full)	inactive	–	–
CC12CC34C=CC(=O)C(C)(CCC(=O)O)C3C(CC1C4)O2 (stereo not given)	inactive	–	–
C/C=C(\C)C(=O)O[C@H]1[C@@H](O[C@]2(COC(=O)CC(C)C)O[C@H](COC(=O)C(C)C)[C@@H](OC(C)=O)[C@@H]2O)O[C@H](COC(C)=O)[C@@H](O)[C@@H]1O	inactive	–	–
C[C@H]1[C@H](C)CC[C@]2(C(=O)O)CC[C@]3(C(=O)O)C(=CCC4[C@@]5(C)CC[C@H](O[C@@H]6O[C@H](C)[C@@H](O)[C@H](O)[C@H]6O)C(C)(C)C5CC[C@]43C)[C@H]12 (stereo not given in full)	inactive	–	–
CC(C)CNC(=O)/C=C/CCCCc1ccc2c(c1)OCO2	inactive	–	–
CC1(O)CCC2C(C(=O)O)=COC(OC3OC(CO)C(O)C(O)C3OC(=O)/C=C/c3ccc(O)cc3)C21 (stereo not given)	inactive	–	–
CC(C)C(C#N)O[C@@H]1O[C@H](CO[C@@H]2OC[C@](O)(CO)[C@H]2O)[C@@H](O)[C@H](O)[C@H]1O (stereo not given in full)	inactive	–	–
C[C@]12O[C@H](C[C@]1(O)CO)n1c3ccccc3c3c4c(c5c6ccccc6n2c5c31)CNC4=O	4.61 µM (active)	–	–
NC(Cc1c[nH]c2ccccc12)C(=O)NC(CCC(=O)O)C(=O)O (stereo not given)	inactive	–	–
C#CCOc1ccc2c(C)cc(=O)oc2c1	inactive	–	–
CO[C@H]1C=C2C(CC[C@H](O[C@@H]3O[C@H](CO)[C@@H](O)[C@@H](O)[C@H]3O)C2(C)C)[C@]2(C)CC[C@]3(C)C([C@H](C)C(O)C(C=C(C)C)O[C@@H]4O[C@H](CO)[C@@H](O)[C@@H](O)[C@H]4O)CC[C@@]3(C)C12 (stereo not given in full)	–	–	0.439% [at 9.29 µM]
COC(=O)C1=CO[C@@H](O[C@@H]2O[C@H](CO)[C@@H](O)[C@H](O)[C@H]2O)[C@@H]2[C@@H](C(=O)OC)[C@@H](O)C(O)[C@H]12 (stereo not given in full)	inactive	–	–
CC(=O)Oc1c(C)cc(OCC(O)CNC(C)C)c(C)c1C (stereo not given)	inactive	–	–
CC1[C@@H](O)[C@@H](O)C2[C@]3(C)C(C[C@H]4OC(=O)[C@H](O)[C@]1(O)[C@@]24C)C(C)(O)C[C@H](O)[C@H]3O (stereo not given in full)	inactive	–	–
C[C@@H]1O[C@@H](O[C@@H]2[C@@H](O)[C@H](O[C@@H]3[C@@H](O)[C@@H](O)[C@H](O[C@H]4[C@H](OC(=O)[C@]56CCC(C)(C)C[C@H]5C5=CCC7[C@@]8(C)C[C@H](O)[C@H](O[C@@H]9O[C@H](C(=O)O)[C@@H](O)[C@H](O)[C@H]9O)[C@@](C)(CO)C8[C@H](O)C[C@@]7(C)[C@]5(C)CC6)OC[C@H](O)[C@@H]4O)O[C@H]3C)OC[C@H]2O)[C@H](O)[C@H](O)[C@H]1O (stereo not given in full)	–	inactive [at 9.29 µM]	–
CC(=O)c1cnc2ccc(-c3cc(Cl)c(O)c(Cl)c3)nc2c1NC1CCC(CN(C)C)CC1 (stereo not given)	119 nM (active) and 23.1 nM (active)	–	–
COc1cc(/C=C/C(=O)O[C@H]2[C@H](OC(=O)/C=C/c3cc(OC)c(O)c(OC)c3)O[C@H](CO[C@@H]3O[C@H](CO)[C@@H](O)[C@H](O)[C@H]3O)[C@@H](O)[C@@H]2O)ccc1O	inactive	–	–
C=CC(C)(O)CC/C=C(/C)C(=O)OC1C(OC2OCC(OC3OC(CO)C(O)C(O)C3O)C(OC3OCC(O)C(OC4OC(C)C(O)C(O)C4O)C3O)C2O)COC(OC(=O)C23CCC(C)(C)CC2C2=CCC4C5(C)CCC(OC6OC(CO)C(OC7OC(CO)C(O)C(OC8OCC(O)C(O)C8O)C7O)C(O)C6O)C(C)(C)C5CCC4(C)C2(C)CC3O)C1O (stereo not given)	–	–	-0.997% [at 5.11 µM]
CC1(C)CC[C@]2(C(=O)O)CC[C@]3(C)C(=CCC4[C@@]5(C)C[C@@H](O)[C@H](O)C(C)(C)C5CC[C@]43C)[C@@H]2[C@@H]1O (stereo not given in full)	inactive	–	–
COC(=O)C1=C[C@@H](O)[C@@H](O)[C@H](O[C@@H]2O[C@H](COC(=O)/C=C/c3ccccc3)[C@@H](O)[C@H](O)[C@H]2O)C1	inactive	–	–
